# From PubChem BioAssay (Tox21)
# Results filed as inconclusive are left out. A call without a number means that no potency is given here. A number with no mark means an inactive call. Active and inactive are the calls of the source. The call rests on the fitted dose curve; in most records, active means well fitted inhibition curve with a large enough effect in the repeat runs; inconclusive means weak or mixed curves, or effect the other way; inactive means no such curve, though single readings can be large or run the other way.
# Target: Nuclear receptor subfamily 1 group I member 3 (Homo sapiens) (UniProt Q14994)
# Test: qHTS assay to identify small molecule antagonists of the constitutive androstane receptor (CAR) signaling pathway (AID 1224838);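 further: HepG2 cells stably expressing hCAR with CYP2B6 luciferase reporter stimulated by CITCO; nearly all actives have a fitted effect of over 40% in size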
# Settings: HepG2-CYP2B6-hCAR luciferase, CITCO-stimulated, 24 h; series mostly up to 92.4 µM
# Text: U.S. Tox21 Program National Center for Advancing Translational Sciences [NCATS] NIH Chemical Genomics Center [NCGC] U.S. Environmental Protection Agency [EPA] National Institutes of Environmental Health Sciences [NIEHS] National Toxicology Program [NTP] U.S. Food and Drug Administration [FDA] Tox21 Assay Overview: The constitutive androstane receptor (CAR) is a nuclear receptor which regulates multiple drug metabolizing enzymes (DMEs) and transporters. Activating CAR will generally increase the transcription and subsequent translation of CYP2B6 and CYP3A4. These two DMEs represent about 50% of the drug metabolizing potential in the body. When CAR is deactivated, the metabolizing potential in the body will decrease, subsequently increasing the toxicity in the body or lowering the therapeutic potential of a pro-drug. Recently, there have also been studies performed indicating CARs role in energy metabolism and cancer therapy. Therefore, inhibiting CARs activity could have a potential effect on diabetes and cancer. Identifying environmental toxins and compounds which modulate CAR, through the use of the Tox21 10K compound collection, will be an important step in determining the toxicity and potential therapeutic effects these factors will have on the human body.
# Tox21 Assay Protocol Summary: A double-stable (hCAR and CYP2B6-2.2kb) transfected cell line, derived from human hepatoma (HepG2) cells, was utilized for the duration of the quantitative high-throughput screens. The HepG2-CYP2B6-hCAR cells suspended in DMEM culture medium supplemented with 10% FBS, 5 ug/mL blasticidin, 0.5 mg/mL geneticin, 100 U/mL penicillin and 100 ug/mL streptomycin were dispensed at 2500 cells/4 uL/well in 1536-well white solid bottom plates using a Multidrop Combi. After the assay plates were incubated at 37 C/5% CO2 for 4 hrs, 23 nL of compounds at 15 concentrations (from 5-48 columns) or positive control (from 1 to 4 columns) were transferred to the assay plates using a Pintool station. One uL of CITCO, was added using a Flying Reagent Dispenser to generate a final concentration of 50 nM CITCO inside each well. After a 24 hr incubation period at 37 C/5% CO2, four uL of ONE-Glo reagent was added into the assay plates using a Flying Reagent Dispenser. After a 30 min incubation period at room temperature, the luminescence intensity in the assay plates was measured using a ViewLux plate reader.
# Potency means the concentration at half of the fitted maximal effect.
# Sequence of Nuclear receptor subfamily 1 group I member 3 (Homo sapiens) (Q14994 whole entry, looked up): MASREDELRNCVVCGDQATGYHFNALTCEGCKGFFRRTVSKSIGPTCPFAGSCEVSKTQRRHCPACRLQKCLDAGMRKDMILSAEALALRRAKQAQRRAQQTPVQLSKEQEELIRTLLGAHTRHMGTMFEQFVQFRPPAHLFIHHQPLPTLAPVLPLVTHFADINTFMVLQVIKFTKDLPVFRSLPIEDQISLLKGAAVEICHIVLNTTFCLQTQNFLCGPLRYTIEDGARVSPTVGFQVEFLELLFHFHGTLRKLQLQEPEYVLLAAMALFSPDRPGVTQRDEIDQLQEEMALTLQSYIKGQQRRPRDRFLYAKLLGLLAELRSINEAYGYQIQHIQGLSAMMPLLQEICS
Structure (SMILES),Potency,"activity, negative = inhibition"
CCCCCc1ccco1,inactive,
COc1cc(NS(=O)(=O)c2ccc(N)cc2)nc(C)n1,inactive,
CC(=O)NCCO,inactive,
CCN(CC)C(=O)/C(C#N)=C/c1cc(O)c(O)c([N+](=O)[O-])c1,inactive,
CC(=O)OC(C)C[N+](C)(C)C (stereo not given),inactive,
c1ccc(CNc2ncnc3c2ncn3C2CCCCO2)cc1 (stereo not given),inactive,
COc1ccc(CCN(C)CCCN2CCc3cc(OC)c(OC)cc3CC2=O)cc1OC,inactive,
CC(=O)OCCC1CCCCC1,inactive,
CC1C(C)(C)C2=C(C(=O)CCC2)C1(C)C (stereo not given),inactive,
CCC(CO)(CO)[N+](=O)[O-],inactive,
C[C@H](CS)C(=O)N1CCC[C@H]1C(=O)O,inactive,
Nc1c(Cl)cc(Cl)cc1[N+](=O)[O-],inactive,
Cc1ccccc1S(N)(=O)=O,inactive,
O=C(NS(=O)(=O)/C=C/c1ccccc1)c1ccc(F)cc1Cl,inactive,
Cc1ccc(N(CCO)CCO)cc1,inactive,
CCC1CCC(CCC(=O)O)C1 (stereo not given),inactive,
CSSc1ccoc1C,inactive,
CC(=O)OCC1=C(C(=O)O)N2C(=O)[C@@H](NC(=O)CSc3ccncc3)[C@H]2SC1,inactive,
Cc1ccc(N(CC2=NCCN2)c2cccc(O)c2)cc1,inactive,
CC1CCCO1 (stereo not given),inactive,

Structure (SMILES),Potency,"activity, negative = inhibition"
C=C(C)c1ccccc1,inactive,
O=[N+]([O-])c1ccc2ncccc2c1,inactive,
COc1cc(NCc2ccc3nc(N)nc(N)c3c2C)cc(OC)c1OC,0.0266 µM (active),
Cc1c[nH]c2ccccc12,inactive,
c1ccc2sc(SSc3nc4ccccc4s3)nc2c1,,80.4% [at 19 µM]
CCCCCCCCCCCSCC(=O)O,inactive,
CC(C)C(O)C(C)(C)CO (stereo not given),8.91 µM (active),
CNC1CCCN(c2c(F)cc3c(=O)c(C(=O)O)cn(C4CC4)c3c2OC)C1 (stereo not given),inactive,
CCCCCC,inactive,
COc1ccc2nc(S(=O)Cc3ncc(C)c(OC)c3C)[nH]c2c1 (stereo not given),inactive,
CC(=O)OCC(=O)[C@@]1(OC(C)=O)[C@@H](C)C[C@H]2[C@@H]3C[C@H](F)C4=CC(=O)C=C[C@]4(C)[C@@]3(F)[C@@H](O)C[C@@]21C,inactive,
O=C(C(=O)c1ccco1)c1ccco1,inactive,
CCOC(=O)c1c(N)sc2c1CCN(Cc1ccccc1)C2,inactive,
O=c1[nH][nH]c(=O)c2cc([N+](=O)[O-])ccc12,inactive,
CC(C)c1ccc(C#N)cc1,inactive,
CC(=O)OCC(C)C,inactive,
Cc1c(C2(c3cc(Br)c(O)c(Br)c3C)OS(=O)(=O)c3ccccc32)cc(Br)c(O)c1Br,11.8 µM (active),
CC(C(=O)O)c1ccc(C(=O)c2cccs2)cc1 (stereo not given),inactive,
Cc1ccc(NC(=O)N(C)C)cc1NC(=O)N(C)C,inactive,
CCNc1nc(N)nc(Cl)n1,24.3 µM (active),
